Reference: ChEMBL document CHEMBL4513216, “Probing the Open Global Health Chemical Diversity Library for Multistage-Active Starting Points for Next-Generation Antimalarials” (ACS Infect Dis, 2020)
In all, about 68,000 compounds went through this assay and about 2,700 (4%) showed an effect of 50% or more. Shown is part of a subset that was picked to be rich in strong results.

Tested on: Plasmodium berghei
Assay: Screen against P. berghei liver stage (PbLuc), transformed with Luciferase, at 2uM
Assay type: functional, HepG2
Settings: tested at 2 uM

In order of rising INHIBITION:
1. COC(C)(C)C(=O)N1Cc2cnc(C(C)(C)C)nc2C1  -82.18%
2. CCc1ccc(NC(=O)N2C[C@@H]3C[C@H](C(=O)NC)[C@H](C2)O3)cc1  -56.73%
3. Cc1noc(C)c1CN1C(=O)[C@@H]2CC[C@H]1CN(Cc1cscn1)C2  -55.91%
4. CCc1nnc(CN2CCOC(Cn3cc(C)cn3)C2)o1 (stereo unspecified)  -50.23%
5. C1CC(CN2CCc3c(nnn3CC3CC3)C2COCC2CC2)C1 (stereo unspecified)  -38.23%
6. O=C(Nc1ccccc1)C1CN(C(=O)c2cccs2)CC12CCOCC2 (stereo unspecified)  -36.65%
7. O=C1[C@@H]2CCN(Cc3ccoc3)C[C@@H]2OCCN1Cc1cccnc1  -32.67%
8. O=C(NC1CCC1)c1n[nH]c2c1CNCC2  -29.3%
9. CC(C)C1CN(Cc2c[nH]cn2)CCCN1CC1CC1 (stereo unspecified)  -28.5%
10. CC(=O)N1C[C@@H](c2ccsc2)[C@@H]2CN(Cc3ccccc3Cl)CC[C@@H]21  -27.6%
11. CC(C)CS(=O)(=O)N1C[C@@H]2C[C@H](C(=O)N3CCN(C)CC3)[C@H](C1)O2  -26.46%
12. CCS(=O)(=O)N1Cc2c(Cn3cccc3)nn(C(C)C)c2C1  -24.79%
13. CC1COCCN1Cc1nc(-c2ccc(F)cc2)no1 (stereo unspecified)  -24.5%
14. Cn1cncc1-c1nnc([C@H]2CCN(CC(C)(C)C)C2)o1  -23.78%
15. O=C(NCc1cn2cccnc2n1)C1CC(=O)N(Cc2cccnc2)C1 (stereo unspecified)  -23.46%
16. COc1cc(Cl)c(NC(=O)NCCn2cccc2)cc1OC  -23.44%
17. CC(C)c1cc2c(s1)NC(c1ccccn1)NC2=O (stereo unspecified)  -23.17%
18. CCOC(=O)CNC(=O)Cn1c(-c2ccoc2)nc(C)c1C  -19.53%
19. Cc1nc(C)n(C2CCCN(C(=O)CCCOc3ccccc3)C2)n1 (stereo unspecified)  -17.71%
20. CC(C)C(C#N)N1CCN(Cc2nccn2CC(F)(F)F)CC1 (stereo unspecified)  -16.4%
21. CCC[C@H]1CN(c2cncc(C(=O)N3CCCCC3)n2)C[C@@H]1N(C)C  -16.39%
22. CCCS(=O)(=O)N1CCOC2(CCCN(c3ccc(C)nn3)C2)C1 (stereo unspecified)  -15.73%
23. COc1ncccc1NC(=O)N1CCC(c2ccc(O)cc2)CC1  -14.28%
24. CN1CCC(O)(CNC(=O)c2cc(COc3cccc(F)c3)[nH]n2)CC1  -13.79%
25. CCC(C)C(=O)NCc1cccc(OCCN(C)C2CCOCC2)c1 (stereo unspecified)  -13.37%
26. Cc1cc(N2CCC(Cc3cnccn3)C2)ncn1 (stereo unspecified)  -10.89%
27. Cn1nnc2c1CCN(CC1CC1)C2COCC1CC1 (stereo unspecified)  -10.89%
28. CN(CCCOc1ccccc1Cl)C(=O)CN1CCNC1=O  -9.33%
29. COc1ccccc1CC(=O)N1CCCC(n2nc(C)cc2C)C1 (stereo unspecified)  -7.5%
30. CC(OCC1CC1)C(=O)Nc1cccc(C(=O)Nc2ccccn2)c1 (stereo unspecified)  -5.74%
31. CSC1(CNC(=O)c2ccn(-c3ccccc3F)n2)CCOCC1  -5.41%
32. Cc1cc(C)n(C2CCCN(C(=O)CCCc3ccccn3)C2)n1 (stereo unspecified)  -5.15%
33. Cc1ccc(C)c(NS(=O)(=O)c2cc3c(c(C(=O)O)c2)OCCO3)c1  -5.09%
34. NC(=O)c1cn(CC2CC2)c(C2CC2)n1  -4.87%
35. CCN1CC(COC(=O)c2ccc(N(C)C)cc2F)CC1=O (stereo unspecified)  -3.43%
36. Cc1nc(C)n(C2CCCN(C(=O)COc3ccccc3)C2)n1 (stereo unspecified)  -2.9%
37. Cc1nc(CNC(=O)CCN2CCN(c3ccccc3)CC2)oc1C  -0.39%
38. CC(=O)Nc1nc(CN2CCOC(Cn3cncn3)C2)cs1 (stereo unspecified)  -0.13%
39. Cc1ccccc1SC1CCN(C(=O)C2[C@H]3CNC[C@@H]23)CC1 (stereo partly specified)  2.49%
40. CC(CN1CCOCC1)NC(=O)N(C)Cc1ccc(Cl)s1 (stereo unspecified)  2.8%
41. O=C1[C@@H]2CCN(C3CCOCC3)C[C@@H]2OCCN1Cc1cccnc1  4.08%
42. Cn1nc(Cn2ccnc2)c2c1CN(Cc1ccoc1)C2  4.26%
43. CCn1cc(C2CCN(Cc3ccnc(N(C)C)c3)CC2)cn1  5.17%
44. COCC(=O)NCc1cccc(OCCN(C)C2CCOCC2)c1  6.07%
45. CC(C)(C)n1ncc(NCC(O)c2ccccc2C(F)(F)F)c(Cl)c1=O (stereo unspecified)  6.26%
46. COCc1nn(C(C)C)c2c1CCN(Cc1ccoc1)C2  6.35%
47. CCOCC1CN(Cc2ccncc2)Cc2nn(C)cc21 (stereo unspecified)  7.26%
48. CNC(=O)[C@H]1C[C@H]2CN(C(=O)Nc3ccccc3)C[C@@H]1O2  7.35%
49. O=C(CCCn1cncn1)N1CCCC1c1noc(C2CC2)n1 (stereo unspecified)  8.65%
50. OC1(CNCCc2csc(-c3ccncc3)n2)CCCNC1 (stereo unspecified)  10.72%
51. Cc1ccc(C(=O)O)cc1S(=O)(=O)N(CC(C)O)c1ccccc1 (stereo unspecified)  11.33%
52. CN(C)CCN1CC(C(=O)NCc2cn3cccnc3n2)CC1=O (stereo unspecified)  11.37%
53. O=C(C1CCCC1)N1CC2(CCN(C3COC3)C2)OCc2ccccc21 (stereo unspecified)  12.39%
54. Cn1nc2c(cc1=O)CN(Cc1nc(C(C)(C)C)no1)CC2  12.91%
55. CC(C)NC(=O)CS(=O)(=O)Cc1cc(Cl)c2c(c1)OCCO2  14.82%
56. CCOCC(O)CN1CCN(C(=O)c2cc(Cl)ccc2F)CC1 (stereo unspecified)  15.08%
57. Cn1nc(Cn2cccn2)c2c1CN(Cc1ccoc1)C2  15.34%
58. CC(C)CS(=O)(=O)N1C[C@@H]2C[C@H](C(=O)N3CCOCC3)[C@H](C1)O2  15.36%
59. O=C1CC[C@H]2CN(Cc3ncc[nH]3)CC[C@H]2N1CC1CCNCC1  17.37%
60. Cc1cc(CC(=O)NCC(O)c2ccc(OC(F)F)cc2)n[nH]1 (stereo unspecified)  17.94%
61. O=C(Cn1ccc2cc(Br)ccc21)NCc1ccc(C(=O)O)cc1  18.15%
62. Cc1nc(-c2ccoc2)n(CC(=O)NCC(C)C)c1C  19.53%
63. CC(C)CC(=O)N1C[C@@H]2CCN(c3cnccn3)C[C@@H]2C1  20.51%
64. Cc1nc(CN2CCCC2c2noc(C3CC3)n2)nc2ccccc12 (stereo unspecified)  22.29%
65. CCCS(=O)(=O)N1C[C@@H]2C[C@H](C(=O)N3CCCC3)[C@H](C1)O2  22.71%
66. COCCOCC(=O)N1C[C@@H]2CC[C@H](Oc3cccc(F)c3)[C@@H]2C1  24.06%
67. c1cnc(N2CCC3(CN(CC4CCOC4)C3)C2)nc1 (stereo unspecified)  24.54%
68. O=C(c1cnccn1)N1C[C@@H]2CCN(c3cnccn3)C[C@@H]2C1  24.95%
69. CCN(C)c1ncnc2c1CCN(CC1CCOC1)CC2 (stereo unspecified)  26.76%
70. CN(CCCOc1ccccc1Cl)C(=O)CN1C(=O)CCNC1=O  27.67%
71. O=C(C1CCCC1)N1C[C@@H]2CCN(c3cnccn3)C[C@@H]2C1  28.75%
72. CSc1ccc(-c2noc(CN(Cc3ccccc3)C(C)C)n2)cc1  28.97%
73. CN1CCC(c2cccc(NCc3nccn3C)n2)CC1  29.25%
74. COc1cc(Cl)ccc1C(=O)NCc1n[nH]c(C)n1  29.39%
75. COc1cc(C)c(NC(=O)CCn2cccc2)cc1OC  30.42%
76. Fc1ccc(CN2CC[C@H]3O[C@@H](COCC4CCOCC4)CC[C@H]32)cc1  32.31%
77. CCCS(=O)(=O)N1C[C@@H]2C[C@H](C(=O)N3CCOCC3)[C@H](C1)O2  32.59%
78. O=C(Cc1ccc(F)cc1)N1CCn2cc(Cn3cncn3)nc2C1  37.2%
79. Cc1n[nH]c(C2CN(C(=O)c3cc(C)sc3C)CCO2)n1 (stereo unspecified)  40.13%
80. CCC(=O)N1C[C@@H]2CCN(c3cnccn3)C[C@@H]2C1  40.28%
81. O=C(O)c1cc(C2=CCCCC2)cc(S(=O)(=O)NCc2ccccn2)c1  40.88%
82. c1cnc(N2CCC3(CCN(CC4CCOC4)CC3)CC2)nc1 (stereo unspecified)  42.27%
83. Cc1ccc(C2NC(=O)c3cc(C(C)C)sc3N2)cc1 (stereo unspecified)  46.98%
84. O=C(C1CCCCC1)N1C[C@@H]2CCN(c3cnccn3)C[C@@H]2C1  50.17%
85. Cn1nc(Cn2cccc2)c2c1CN(Cc1ccoc1)C2  50.32%
86. CN(CCCOc1ccccc1Cl)C(=O)CN1CCCCCC1=O  50.42%
87. CCCC(=O)N1C[C@@H]2CCN(c3cnccn3)C[C@@H]2C1  50.72%
88. CC(C)n1nc(Cn2cccc2)c2c1CN(Cc1ccoc1)C2  51.4%
89. CC(C)c1cc2c(s1)NC(c1ccccc1)NC2=O (stereo unspecified)  51.76%
90. CS(=O)(=O)N1C[C@@H]2C[C@H](C(=O)N3CCOCC3)[C@H](C1)O2  54.01%
91. c1cnc(N2C[C@H]3CN(CC4CCOC4)C[C@H]3C2)nc1 (stereo partly specified)  55.44%
92. CNC(=O)[C@H]1C[C@H]2CN(C(=O)Nc3ccc(F)cc3)C[C@@H]1O2  56.15%
93. O=C(NCc1cn2cccnc2n1)C1CC(=O)N(Cc2ccccn2)C1 (stereo unspecified)  56.79%
94. CCS(=O)(=O)N1CC[C@H]2C(=O)N(Cc3cccnc3)CCO[C@H]2C1  58.52%
95. COc1ccccc1CC(=O)N1CCCC(n2nc(C)nc2C)C1 (stereo unspecified)  59.23%
96. C1CN(CC2CC2)C(COCC2CC2)c2nnn(CC3CC3)c21 (stereo unspecified)  61.44%
97. Cc1nc(-c2ccoc2)n(CC(=O)N(C)CC(C)C)c1C  64.82%
98. Cc1nc(C)n(C2CCCN(C(=O)CCCc3ccccn3)C2)n1 (stereo unspecified)  70.27%
99. CCCS(=O)(=O)N1C[C@@H]2C[C@H](C(=O)N3CCN(C)CC3)[C@H](C1)O2  72.68%
100. CC(C)CC(=O)NCc1cccc(OCCN(C)C2CCOCC2)c1  74.08%
101. COc1cc(C)c(NC(=O)NCCn2cccc2)cc1OC  74.18%
